Experimental findings from publication PMC5700166 are described below.

Holding throughout (test): protein-binding microarray (PBM); PBM: ~300 nM protein, 6 mM HEPES pH 7.8, 80 mM KCl, 0.5 mM EDTA, 0.5 mM EGTA, 6% glycerol, 35 ng/ul poly-dIdC, 1% milk, 1 h, room temperature; Ap Aiptasia and Nv Nematostella (sea anemones) / Co Capsaspora / Aq Amphimedon (sponge) / Dm Drosophila / Hu human; RHD is the Rel homology domain; high values mean tight binding
Holding throughout (details): dsDNA, one strand shown

For assay [1], the target named is T1, GST-Ap-NF-kB RHD (Exaiptasia pallida (Aiptasia), UniProt A0A913YAJ5 2-422).
T1 sequence: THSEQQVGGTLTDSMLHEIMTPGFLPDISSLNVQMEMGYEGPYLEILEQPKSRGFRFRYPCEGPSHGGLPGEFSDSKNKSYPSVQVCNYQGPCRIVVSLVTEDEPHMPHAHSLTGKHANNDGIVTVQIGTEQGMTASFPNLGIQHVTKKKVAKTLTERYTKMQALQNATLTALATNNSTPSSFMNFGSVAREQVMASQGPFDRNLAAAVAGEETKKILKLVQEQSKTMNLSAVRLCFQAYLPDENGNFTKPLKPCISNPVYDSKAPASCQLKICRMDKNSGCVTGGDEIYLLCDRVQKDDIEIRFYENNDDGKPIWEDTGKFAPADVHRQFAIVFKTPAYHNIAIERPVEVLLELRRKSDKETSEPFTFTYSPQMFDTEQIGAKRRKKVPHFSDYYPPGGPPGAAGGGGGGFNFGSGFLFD

Assay [2] has as its target T2, GST-Nv-NF-kB (Cys allele) (Nematostella vectensis, UniProt E5G601 2-411).
T2 sequence: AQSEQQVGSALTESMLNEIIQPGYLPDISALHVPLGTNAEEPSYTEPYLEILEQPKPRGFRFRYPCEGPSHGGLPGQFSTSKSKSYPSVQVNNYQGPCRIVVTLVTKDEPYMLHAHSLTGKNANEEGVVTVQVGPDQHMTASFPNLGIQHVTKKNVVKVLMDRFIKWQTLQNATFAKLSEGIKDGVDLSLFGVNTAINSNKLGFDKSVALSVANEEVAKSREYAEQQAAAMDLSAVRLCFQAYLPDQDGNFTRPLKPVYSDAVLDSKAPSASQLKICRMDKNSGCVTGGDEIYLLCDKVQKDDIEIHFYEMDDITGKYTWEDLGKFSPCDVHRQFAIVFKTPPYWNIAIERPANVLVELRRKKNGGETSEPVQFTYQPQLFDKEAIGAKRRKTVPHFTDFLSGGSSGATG

The target in assay [3] is T3, GST-Co-NF-kB (Capsaspora owczarzaki, UniProt F1ARL5 200-546).
T3 sequence: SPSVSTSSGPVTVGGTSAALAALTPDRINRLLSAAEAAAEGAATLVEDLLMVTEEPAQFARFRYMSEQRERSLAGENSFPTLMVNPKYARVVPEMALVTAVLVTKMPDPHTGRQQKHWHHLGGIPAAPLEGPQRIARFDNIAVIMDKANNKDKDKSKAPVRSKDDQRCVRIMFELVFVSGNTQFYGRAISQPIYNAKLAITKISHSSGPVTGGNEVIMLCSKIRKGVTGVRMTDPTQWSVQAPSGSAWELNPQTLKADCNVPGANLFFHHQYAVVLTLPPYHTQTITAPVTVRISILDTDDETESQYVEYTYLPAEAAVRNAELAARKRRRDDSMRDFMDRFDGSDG

Assay [4] deals with T4, GST-Dm-Relish (Drosophila melanogaster, UniProt Q94527 99-473).
T4 sequence: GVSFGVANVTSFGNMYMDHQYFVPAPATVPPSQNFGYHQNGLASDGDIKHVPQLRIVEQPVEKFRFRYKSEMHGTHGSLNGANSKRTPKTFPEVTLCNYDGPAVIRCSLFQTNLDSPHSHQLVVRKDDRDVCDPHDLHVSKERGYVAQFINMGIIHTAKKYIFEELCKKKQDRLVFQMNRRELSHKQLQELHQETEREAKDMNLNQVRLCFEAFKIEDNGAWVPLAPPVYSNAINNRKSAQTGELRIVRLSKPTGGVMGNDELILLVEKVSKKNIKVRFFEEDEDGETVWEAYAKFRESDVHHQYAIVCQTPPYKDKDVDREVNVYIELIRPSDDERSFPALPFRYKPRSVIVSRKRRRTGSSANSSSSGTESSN

Assay [5] deals with T5, GST-Aq-NF-kB (Amphimedon queenslandica, UniProt A9Y5G7 2-389).
T5 sequence: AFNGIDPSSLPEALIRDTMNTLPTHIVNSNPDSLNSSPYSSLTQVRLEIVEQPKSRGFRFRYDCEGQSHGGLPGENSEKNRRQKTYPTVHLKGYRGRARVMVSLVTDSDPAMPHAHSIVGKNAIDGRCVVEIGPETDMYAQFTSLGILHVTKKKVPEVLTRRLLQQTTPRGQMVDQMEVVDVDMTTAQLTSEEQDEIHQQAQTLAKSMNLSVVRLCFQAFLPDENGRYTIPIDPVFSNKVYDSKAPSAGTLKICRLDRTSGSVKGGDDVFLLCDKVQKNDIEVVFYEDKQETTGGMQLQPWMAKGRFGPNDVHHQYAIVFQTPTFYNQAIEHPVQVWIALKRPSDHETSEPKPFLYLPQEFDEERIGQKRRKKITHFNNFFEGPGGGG

In assay [6] the target is GST-Hu-p50 (Homo sapiens, UniProt P19838 7-356).
GST-Hu-p50, sequence (P19838 7-356): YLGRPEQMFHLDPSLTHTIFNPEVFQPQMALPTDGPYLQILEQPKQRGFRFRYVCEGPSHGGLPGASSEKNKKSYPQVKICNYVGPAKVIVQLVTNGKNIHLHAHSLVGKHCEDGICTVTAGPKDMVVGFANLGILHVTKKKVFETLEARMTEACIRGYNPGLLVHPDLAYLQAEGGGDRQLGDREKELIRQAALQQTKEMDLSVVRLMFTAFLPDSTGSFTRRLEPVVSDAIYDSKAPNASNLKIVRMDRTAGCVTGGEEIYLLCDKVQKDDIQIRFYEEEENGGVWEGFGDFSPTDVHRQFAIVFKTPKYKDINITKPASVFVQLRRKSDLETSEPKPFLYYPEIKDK

Take “CCGATTAACATCAGAAAAATCCCTGATGTTAATCGGGTCTTGATTCGCTTGACGCTGCTG”: the binding signal turned out to be 5.42 z-score in assay [1]; 6.84 z-score in assay [2]; 2.27 z-score in assay [3]; 9.03 z-score in assay [4]; 7.2 z-score in assay [5]; 5.46 z-score in assay [6].
On to “CCGATTAACATCAAAAGCCCCCTTGATGTTAATCGGGTCTTGATTCGCTTGACGCTGCTG”, for which the binding signal in assay [1] turned out to be 6.3 z-score; in assay [2], 6.73 z-score; in assay [3] it was 1.89 z-score; in assay [4], 7.9 z-score; in assay [5], 6.88 z-score; in assay [6] it was 6.5 z-score.
For the sequence “CCGATTAACATCAATCCACCCCCTGATGTTAATCGGGTCTTGATTCGCTTGACGCTGCTG”, the binding signal in assay [1] came to 3.95 z-score; in assay [2] it was 3.33 z-score; in assay [3] it was 4.65 z-score; in assay [4], 2.99 z-score; in assay [5], 3.63 z-score; in assay [6], 4.45 z-score.
Turning to “CCGATTAACATCAAGGGACTTCCTGATGTTAATCGGGTCTTGATTCGCTTGACGCTGCTG”, the binding signal in assay [1] worked out at 6.06 z-score; in assay [2] it was 7.09 z-score; in assay [3], 1.07 z-score; in assay [4], 7.2 z-score; in assay [5], 6.58 z-score; in assay [6], 5.08 z-score.
With “CCGATTAACATCAACACTCCCCCTGATGTTAATCGGGTCTTGATTCGCTTGACGCTGCTG”, the binding signal is 5.32 z-score in assay [1]; 4.24 z-score in assay [2]; 5.26 z-score in assay [3]; 2.43 z-score in assay [4]; 4.25 z-score in assay [5]; 5.34 z-score in assay [6].
“CCGATTAACATCAGGGGGAGGGATGATGTTAATCGGGTCTTGATTCGCTTGACGCTGCTG”: the binding signal in assay [1] is 4.44 z-score; in assay [2], 4.45 z-score; in assay [3] it was 5.87 z-score; in assay [4] it was 3.28 z-score; in assay [5], 4.21 z-score; in assay [6], 4.01 z-score.
“CCGATTAACATCAAATTTACCCCTGATGTTAATCGGGTCTTGATTCGCTTGACGCTGCTG”: the binding signal in assay [1] turned out to be 3.29 z-score; in assay [2] it was 3.57 z-score; in assay [3], 8.25 z-score; in assay [4], 3.85 z-score; in assay [5] it was 4.53 z-score; in assay [6], 4.09 z-score.
On to “CCGATTAACATCAAAAGCCCCCATGATGTTAATCGGGTCTTGATTCGCTTGACGCTGCTG”, for which the binding signal in assay [1] was 5.8 z-score; in assay [2], 6.19 z-score; in assay [3], 2.08 z-score; in assay [4] it was 6.91 z-score; in assay [5], 6.49 z-score; in assay [6], 6.29 z-score.
For “CCGATTAACATCAGAAAGTTCCCTGATGTTAATCGGGTCTTGATTCGCTTGACGCTGCTG”, the binding signal in assay [1] is 4.17 z-score; in assay [2], 4.74 z-score; in assay [3], 3.54 z-score; in assay [4] it was 6.32 z-score; in assay [5], 5.8 z-score; in assay [6], 4.18 z-score.
As to “CCGATTAACATCAAGAAAATCCCTGATGTTAATCGGGTCTTGATTCGCTTGACGCTGCTG”, the binding signal worked out at 5.56 z-score in assay [1]; 5.43 z-score in assay [2]; 2.27 z-score in assay [3]; 6.64 z-score in assay [4]; 5.58 z-score in assay [5]; 4.6 z-score in assay [6].
“CCGATTAACATCACGGGAACTCCTGATGTTAATCGGGTCTTGATTCGCTTGACGCTGCTG”: the binding signal in assay [1] amounted to 3.24 z-score; in assay [2] it was 2.3 z-score; in assay [3], 1.84 z-score; in assay [4], 6.49 z-score; in assay [5] it was 4.59 z-score; in assay [6] it was 1.48 z-score.
“CCGATTAACATCAAAAAGCCCCGTGATGTTAATCGGGTCTTGATTCGCTTGACGCTGCTG”: the binding signal is 6.52 z-score in assay [1]; 8.2 z-score in assay [2]; 1.43 z-score in assay [3]; 8.47 z-score in assay [4]; 7.21 z-score in assay [5]; 6.06 z-score in assay [6].
For “CCGATTAACATCAGGGGGTGGAATGATGTTAATCGGGTCTTGATTCGCTTGACGCTGCTG”, the binding signal turned out to be 3.47 z-score in assay [1]; 3.19 z-score in assay [2]; 4.5 z-score in assay [3]; 2.66 z-score in assay [4]; 3.65 z-score in assay [5]; 4.42 z-score in assay [6].
